Where a name gives a salt, the structure may show the parent alone. ± gives the uncertainty stated by the source.
tested on: THP-1; experiment: CD54 surface expression induction over DMSO control (% over DMSO); higher = stronger dendritic cell activation; conditions: exposure time: 24 h
Description: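 hCLAT-like CD54 and CD86 surface expression on THP1 cells after 24 h exposure at a single concentration (highest non-cytotoxic concentration, or 100-200 µM if not cytotoxic). Flow cytometry (iQue) was run on 5,000 live cells.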

| SMILES | CD54 surface expression induction |
| --- | --- |
| C/C=C/C=C/CCCCCCCO [Codlelure] (200 µM) | -18.9 ± 4 |
| c1ccc(CCNc2nc(-c3ccccc3)cs2)cc1 [Fanetizole] (200 µM) | -4.51 ± 4.3 |
| COc1cc(Nc2c(C#N)cnc3cc(OCCCN4CCN(C)CC4)c(OC)cc23)c(Cl)cc1Cl [Bosutinib] (100 µM) | -7.93 ± 2.6 |
| Oc1ccc(/C=C/c2cc(O)cc(O)c2)cc1 [Resveratrol] (100 µM) | 1.74 ± 6.8 |
| CC(C)(C)c1ccc(S)cc1 [4-tert-Butylbenzenethiol] (200 µM) | 38.6 ± 14 |
| Clc1ccc2c(c1)Nc1ccccc1S2 [2-Chlorophenothiazine] (100 µM) | -15.3 ± 22 |
| O=C(CCCCCCC(=O)Nc1ccccc1)NO [Vorinostat (SAHA)] (100 µM) | 4.99 ± 15 |
| CC(=O)Oc1ccc(C(c2ccc(OC(C)=O)cc2)c2ccccn2)cc1 [Bisacodyl] (100 µM) | -7.9 ± 29 |
| CCCCOCCOCCOCCO [2-[2-(2-Butoxyethoxy)ethoxy]ethanol] (115 µM) | 20.1 ± 15 |
| O=C(O)c1cccnc1Nc1cccc(C(F)(F)F)c1 [Niflumic acid] (100 µM) | -11.5 ± 10 |
| O=C(Oc1ccccc1)c1ccccc1O [Phenyl salicylate] (200 µM) | -8.79 ± 7.5 |
| COc1cccc2c1C(=O)c1c(O)c3c(c(O)c1C2=O)C[C@@](O)(C(=O)CO)C[C@@H]3O[C@H]1C[C@H](N)[C@H](O)[C@H](C)O1 [Doxorubicin*] (10 µM) | 187 ± 27 |
| C#CCN(C)CCCOc1ccc(Cl)cc1Cl [Clorgyline hydrochloride] (100 µM) | -7.99 ± 0.71 |
| CCOC(=O)CCC(=O)OCC [Diethyl butanedioate] (200 µM) | -4.24 ± 4.1 |
| Cc1occc1S [2-Methyl-3-furanthiol] (200 µM) | 36.6 ± 1.1 |
| CC(=O)Oc1ccc(C2(c3ccc(OC(C)=O)cc3)C(=O)Nc3ccccc32)cc1 [Oxyphenisatin acetate] (100 µM) | 9.56 ± 1.9 |
| CC(C)(C)c1cc(O)ccc1O [tert-Butylhydroquinone] (100 µM) | 48.9 ± 12 |
| CN(C)c1ccc(SC#N)cc1 [4-(Dimethylamino)phenylthiocyanate] (10 µM) | -9.74 ± 4.1 |
| O=C(O)CCCCCCCCC(=O)O [Decanedioic acid] (200 µM) | -0.56 ± 5.1 |
| COC(=O)Nc1nc2cc([S+]([O-])c3ccccc3)ccc2[nH]1 (stereo not given) [Oxfendazole] (100 µM) | 17.4 ± 3.6 |

| SMILES | CD54 surface expression induction |
| --- | --- |
| O=C(OCc1ccccc1)c1ccc(O)cc1 [Benzylparaben] (100 µM) | -6.45 ± 0.19 |
| NC(=S)NC(N)=S [2,4-Dithiobiuret] (200 µM) | 15.9 ± 2.6 |
| O=C1c2ccccc2C(=O)C1c1ccc2ccccc2n1 [D & C Yellow II] (10 µM) | -4.43 ± 3.6 |
| CN(C)c1ccc(C(=C2C=CC(=[N+](C)C)C=C2)c2ccccc2)cc1 [Malachite green oxalate*] (10 µM) | 132 ± 20 |
| O=C(NS(=O)(=O)/C=C/c1cccs1)c1ccc(F)cc1Br (200 µM) | 4.11 ± 1.7 |
| Oc1c(Br)cc(Br)c2cccnc12 [Broxyquinoline] (100 µM) | 49.3 ± 18 |
| COc1cc(C(C)C)c2c(c1)S(=O)(=O)N(COc1cc(=O)n3cccc(OCCN4CCCCC4)c3n1)C2=O (100 µM) | 61 ± 55 |
| Nc1ccc(Nc2ccccc2)cc1 [N-Phenyl-1,4-benzenediamine] (200 µM) | 46.9 ± 11 |
| CCN(CC)c1ccc(C(=O)c2ccccc2C(=O)O)c(O)c1 [2-[4-(Diethylamino)-2-hydroxybenzoyl]benzoic acid] (10 µM) | -5.88 ± 5 |
| CC(C)(C)c1cc(O)c(C(C)(C)C)cc1O [2,5-Di-tert-butylbenzene-1,4-diol] (100 µM) | 38.2 ± 50 |
| O=C(Nc1ccccc1)c1cc([N+](=O)[O-])ccc1Cl [2-Chloro-5-nitro-N-phenylbenzamide] (200 µM) | 4.72 ± 3.4 |
| CCCCCCCC/C=C\CCCCCCCC(=O)N(C)CC(=O)O [Oleyl sarcosine] (100 µM) | 6.04 ± 0.79 |
| CO[C@@]12[C@H](COC(N)=O)C3=C(C(=O)C(C)=C(N)C3=O)N1C[C@@H]1N[C@@H]12 [Mitomycin C] (100 µM) | 55.6 ± 52 |
| Clc1ccccc1-c1nc(-c2ccncc2)no1 [Pifexole] (100 µM) | -5.59 ± 1.4 |
| CC[C@@]1(O)C(=O)OCc2c1cc1n(c2=O)Cc2c-1nc1ccccc1c2/C=N/OC(C)(C)C [Gimatecan] (10 µM) | -15.7 ± 5 |
| C=C1CC[C@H](O)C/C1=C/C=C1\CCC[C@]2(C)[C@@H]([C@H](C)/C=C/[C@H](C)C(C)C)CC[C@@H]12 [Ergocalciferol*] (100 µM) | 108 ± 7.2 |
| CC(C)(C)c1ccc(C(=O)CCCCl)cc1 [4'-Tert-butyl-4-chlorobutyrophenone] (100 µM) | -1.36 ± 1.9 |
| C=CC(=O)OCCn1c(=O)n(CCOC(=O)C=C)c(=O)n(CCOC(=O)C=C)c1=O (10 µM) | 3.33 ± 5.3 |
| O=C1c2cccc(O)c2C(=O)c2c(O)cccc21 [Danthron] (100 µM) | 16.5 ± 0.49 |
| CC1=C(/C=C/C(C)=C\C=C\C(C)=C\C(=O)O)C(C)(C)CCC1 [9-cis Retinoic acid] (100 µM) | 44.4 ± 15 |
